This note sets out measurements from the supplement of paper PMC10849652.

About 7,900 targets were measured; listed, in parts, are those with a hit and a random draw of the rest. About 0.6% of all pairs of compound and target were hits. Unmarked numbers belong to inactive results.

Assay in all cases: log2 fold change, soluble protein after heating vs DMSO (PISA); higher = thermal stabilisation; K562 cells, 10 uM, 30 min; active = over 0.2 and 3.5 SD of the protein, either way, in both replicates (recomputed)
Compound in test [1]: CC1=C(C=C(C=C1)NC(=O)C2=CC(=CC=C2)C(C)(C)C#N)NC3=CC4=C(C=C3)N=CN(C4=O)C
The method in brief:
(§1)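 K562 cells at 2×10^6 cells/mL were treated for 30 min with 10 μM compound, and aliquots were heated for 3 min over 48°C-58°C before pooling. Extraction used PBS with 0.5% NP-40 at 4°C, and soluble protein was the supernatant after 21,000xg for 90 min, measured by TMTpro 16plex LC-MS/MS with channel sums equalised. Thermal stability values, relative to control samples and from duplicates, are log2 fold changes.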

Compound in test [2]: CC1=C(C=C(C=C1)NC(=O)C2=CC(=CC=C2)N(C)C)NC(=O)C3=CC=C(C=C3)O
The essentials: as §1

Compound in test [3]: CC1=CC=C(C=C1)SC2=C3C=C(SC3=CN=C2)C(=O)N
The essentials:
as §1

Compound in test [4]: CC1=NC(=CC=C1)C2=C(N=C(N2)C(C)(C)C)C3=CC4=NC=CN=C4C=C3
The method in brief:
as §1

Compound in another test: CCCS(=O)(=O)Nc1ccc(F)c(C(=O)c2c[nH]c3ncc(-c4ccc(Cl)cc4)cc23)c1F [vemurafenib]
The method in brief:
as §1

Compound in test [5]: CCCS(=O)(=O)Nc1ccc(F)c(C(=O)c2c[nH]c3ncc(Cl)cc23)c1F
The method in brief:
as §1

Compound in test [6]: CCCc1cc(C)[nH]c(=O)c1CNC(=O)c1cc(-c2ccnc(N3CCN(C)CC3)c2)cc2c1cnn2C(C)C
The essentials:
as §1

Compound in the next test: CCN(CC)Cc1ccc2cc(COC(=O)Nc3ccc(C(=O)NO)cc3)ccc2c1 [givinostat]
The method in brief:
as §1

Compound in the next test: CCN(CCCOc1ccc2c(Nc3cc(CC(=O)Nc4cccc(F)c4)[nH]n3)ncnc2c1)CCOP(=O)(O)O [barasertib]
The essentials:
as §1

Compound in the next test: CCCCN(Cc1ccc(C(=O)NO)cc1)C(=O)Nc1ccccc1 [Nexturastat A]
The method in brief: as §1

Sequence of UniProt Q13428 (Q13428 whole entry, looked up): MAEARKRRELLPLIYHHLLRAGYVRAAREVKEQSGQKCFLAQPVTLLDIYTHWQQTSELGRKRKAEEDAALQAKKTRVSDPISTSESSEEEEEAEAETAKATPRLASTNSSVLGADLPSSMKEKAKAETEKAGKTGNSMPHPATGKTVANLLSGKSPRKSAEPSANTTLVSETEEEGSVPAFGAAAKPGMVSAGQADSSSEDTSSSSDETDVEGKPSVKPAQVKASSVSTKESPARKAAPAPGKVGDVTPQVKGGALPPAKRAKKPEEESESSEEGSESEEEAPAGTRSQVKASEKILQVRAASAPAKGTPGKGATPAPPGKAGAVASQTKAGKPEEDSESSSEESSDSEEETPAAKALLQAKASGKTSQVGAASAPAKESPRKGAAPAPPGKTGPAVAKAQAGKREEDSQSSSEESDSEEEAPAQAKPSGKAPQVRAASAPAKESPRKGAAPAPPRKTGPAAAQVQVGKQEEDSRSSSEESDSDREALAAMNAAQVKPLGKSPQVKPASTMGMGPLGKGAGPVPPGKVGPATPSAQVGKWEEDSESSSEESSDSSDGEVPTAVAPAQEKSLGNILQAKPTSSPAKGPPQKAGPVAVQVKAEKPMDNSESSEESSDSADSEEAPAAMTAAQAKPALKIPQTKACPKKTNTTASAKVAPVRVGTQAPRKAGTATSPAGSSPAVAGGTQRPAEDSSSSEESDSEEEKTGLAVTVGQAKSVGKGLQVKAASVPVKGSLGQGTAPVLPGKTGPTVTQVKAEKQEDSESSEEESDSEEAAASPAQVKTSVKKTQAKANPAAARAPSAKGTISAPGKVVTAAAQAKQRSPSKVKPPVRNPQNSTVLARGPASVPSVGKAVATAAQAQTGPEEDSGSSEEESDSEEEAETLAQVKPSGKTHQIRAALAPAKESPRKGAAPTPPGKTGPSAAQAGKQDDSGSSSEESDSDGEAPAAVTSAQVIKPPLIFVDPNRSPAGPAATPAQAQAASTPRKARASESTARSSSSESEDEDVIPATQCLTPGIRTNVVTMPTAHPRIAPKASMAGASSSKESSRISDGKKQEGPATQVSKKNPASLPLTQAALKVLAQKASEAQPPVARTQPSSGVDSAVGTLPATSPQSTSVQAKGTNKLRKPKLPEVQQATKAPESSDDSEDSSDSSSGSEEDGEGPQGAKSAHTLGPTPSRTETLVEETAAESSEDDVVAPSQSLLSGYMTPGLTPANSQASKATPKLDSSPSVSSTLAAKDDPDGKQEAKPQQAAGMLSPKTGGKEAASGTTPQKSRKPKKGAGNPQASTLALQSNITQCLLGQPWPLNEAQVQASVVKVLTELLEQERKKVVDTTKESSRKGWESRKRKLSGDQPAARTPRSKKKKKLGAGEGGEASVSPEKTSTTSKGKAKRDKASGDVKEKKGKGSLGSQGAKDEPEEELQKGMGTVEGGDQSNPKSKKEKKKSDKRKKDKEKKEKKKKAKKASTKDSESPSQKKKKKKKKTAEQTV
Sequence of UniProt Q15527 (Q15527 whole entry, looked up): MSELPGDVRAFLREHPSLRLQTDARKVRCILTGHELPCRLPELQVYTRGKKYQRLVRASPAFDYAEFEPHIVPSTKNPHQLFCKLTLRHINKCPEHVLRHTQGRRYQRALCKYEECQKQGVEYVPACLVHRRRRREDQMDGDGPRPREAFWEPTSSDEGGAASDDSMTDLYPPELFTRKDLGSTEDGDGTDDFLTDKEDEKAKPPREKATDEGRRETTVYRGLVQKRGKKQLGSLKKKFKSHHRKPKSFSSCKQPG
Sequence of UniProt Q93075 (Q93075 whole entry, looked up): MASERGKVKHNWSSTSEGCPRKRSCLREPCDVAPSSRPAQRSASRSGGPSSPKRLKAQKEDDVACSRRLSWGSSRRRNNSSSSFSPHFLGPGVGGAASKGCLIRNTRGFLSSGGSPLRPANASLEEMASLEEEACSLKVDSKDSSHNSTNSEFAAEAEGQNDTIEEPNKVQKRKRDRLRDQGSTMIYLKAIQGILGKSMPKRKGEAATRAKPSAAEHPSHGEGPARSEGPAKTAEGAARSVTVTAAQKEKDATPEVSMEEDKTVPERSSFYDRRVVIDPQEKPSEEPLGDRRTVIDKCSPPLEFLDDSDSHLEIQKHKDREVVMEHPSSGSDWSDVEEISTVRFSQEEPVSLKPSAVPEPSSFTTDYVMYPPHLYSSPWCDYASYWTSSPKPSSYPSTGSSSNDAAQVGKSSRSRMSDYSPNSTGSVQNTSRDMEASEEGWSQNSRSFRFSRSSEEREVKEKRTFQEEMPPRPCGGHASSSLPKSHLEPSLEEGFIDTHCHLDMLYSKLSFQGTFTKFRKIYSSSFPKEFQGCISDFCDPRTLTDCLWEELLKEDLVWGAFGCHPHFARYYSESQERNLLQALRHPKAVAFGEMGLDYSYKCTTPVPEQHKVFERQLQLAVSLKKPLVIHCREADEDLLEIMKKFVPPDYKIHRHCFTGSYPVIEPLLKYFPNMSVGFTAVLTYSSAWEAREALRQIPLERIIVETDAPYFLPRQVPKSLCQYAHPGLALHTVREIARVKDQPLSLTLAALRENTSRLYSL
Sequence of UniProt Q9NRS6 (Q9NRS6 whole entry, looked up): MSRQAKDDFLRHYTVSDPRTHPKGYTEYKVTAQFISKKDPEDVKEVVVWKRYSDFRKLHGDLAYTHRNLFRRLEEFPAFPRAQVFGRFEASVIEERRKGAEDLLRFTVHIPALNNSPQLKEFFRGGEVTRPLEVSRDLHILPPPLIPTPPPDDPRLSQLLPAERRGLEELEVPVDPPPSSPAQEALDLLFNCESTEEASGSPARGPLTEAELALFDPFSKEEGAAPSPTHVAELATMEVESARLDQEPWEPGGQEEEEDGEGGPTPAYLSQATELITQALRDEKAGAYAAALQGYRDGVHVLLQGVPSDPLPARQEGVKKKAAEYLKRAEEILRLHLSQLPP
Sequence of UniProt Q8IWA5 (Q8IWA5 whole entry, looked up): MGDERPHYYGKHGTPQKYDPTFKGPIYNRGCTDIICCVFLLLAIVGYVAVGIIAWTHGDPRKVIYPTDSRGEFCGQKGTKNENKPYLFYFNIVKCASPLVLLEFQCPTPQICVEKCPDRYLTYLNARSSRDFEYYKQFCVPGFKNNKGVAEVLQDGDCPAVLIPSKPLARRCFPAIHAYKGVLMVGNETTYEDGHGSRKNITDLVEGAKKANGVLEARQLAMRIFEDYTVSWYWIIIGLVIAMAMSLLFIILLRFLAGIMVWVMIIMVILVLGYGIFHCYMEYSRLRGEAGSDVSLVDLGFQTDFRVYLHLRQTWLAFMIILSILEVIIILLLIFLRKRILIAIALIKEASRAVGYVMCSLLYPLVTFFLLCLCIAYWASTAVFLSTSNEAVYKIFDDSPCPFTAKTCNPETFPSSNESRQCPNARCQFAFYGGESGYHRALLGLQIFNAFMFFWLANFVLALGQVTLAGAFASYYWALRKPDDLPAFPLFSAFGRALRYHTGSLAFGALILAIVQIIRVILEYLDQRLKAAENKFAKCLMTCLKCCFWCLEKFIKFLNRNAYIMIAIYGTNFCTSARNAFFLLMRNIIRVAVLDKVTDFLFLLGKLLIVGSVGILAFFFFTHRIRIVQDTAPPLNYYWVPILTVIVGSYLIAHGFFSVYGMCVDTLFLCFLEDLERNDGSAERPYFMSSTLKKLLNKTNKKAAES
Sequence of UniProt Q5VWP2 (Q5VWP2 whole entry, looked up): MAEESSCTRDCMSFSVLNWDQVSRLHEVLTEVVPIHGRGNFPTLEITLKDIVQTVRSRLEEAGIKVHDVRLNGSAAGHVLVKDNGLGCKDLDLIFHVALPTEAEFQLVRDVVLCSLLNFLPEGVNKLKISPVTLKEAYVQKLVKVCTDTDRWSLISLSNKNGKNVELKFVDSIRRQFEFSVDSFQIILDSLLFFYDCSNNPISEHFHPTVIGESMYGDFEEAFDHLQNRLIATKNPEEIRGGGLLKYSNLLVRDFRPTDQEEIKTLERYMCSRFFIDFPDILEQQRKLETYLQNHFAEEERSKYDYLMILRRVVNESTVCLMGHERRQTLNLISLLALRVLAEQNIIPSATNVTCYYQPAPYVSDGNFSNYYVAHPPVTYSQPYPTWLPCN
Sequence of UniProt P31641 (P31641 whole entry, looked up): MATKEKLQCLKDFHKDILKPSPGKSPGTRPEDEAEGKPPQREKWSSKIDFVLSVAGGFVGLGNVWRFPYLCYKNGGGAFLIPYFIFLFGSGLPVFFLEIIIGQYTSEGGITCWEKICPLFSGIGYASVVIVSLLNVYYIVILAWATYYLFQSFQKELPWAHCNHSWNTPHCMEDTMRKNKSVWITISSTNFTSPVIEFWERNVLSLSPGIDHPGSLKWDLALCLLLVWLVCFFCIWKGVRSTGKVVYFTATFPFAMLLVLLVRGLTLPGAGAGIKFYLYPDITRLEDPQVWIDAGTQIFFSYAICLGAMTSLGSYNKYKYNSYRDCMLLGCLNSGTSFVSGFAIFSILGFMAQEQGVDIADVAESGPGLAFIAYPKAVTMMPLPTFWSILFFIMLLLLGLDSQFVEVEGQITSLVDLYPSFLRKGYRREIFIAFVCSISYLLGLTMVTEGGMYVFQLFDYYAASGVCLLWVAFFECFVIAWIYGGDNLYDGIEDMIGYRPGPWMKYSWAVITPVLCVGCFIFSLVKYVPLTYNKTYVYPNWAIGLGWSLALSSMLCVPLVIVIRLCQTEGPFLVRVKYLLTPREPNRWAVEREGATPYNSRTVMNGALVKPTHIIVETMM
Sequence of UniProt Q9P016 (Q9P016 whole entry, looked up): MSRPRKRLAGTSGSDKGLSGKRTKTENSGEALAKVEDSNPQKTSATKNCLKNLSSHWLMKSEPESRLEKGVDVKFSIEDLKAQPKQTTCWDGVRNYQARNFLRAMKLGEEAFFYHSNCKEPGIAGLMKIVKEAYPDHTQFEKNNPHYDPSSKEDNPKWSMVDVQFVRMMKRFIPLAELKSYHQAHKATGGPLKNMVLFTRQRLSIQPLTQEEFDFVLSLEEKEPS

Turning to TENT5C (UniProt Q5VWP2), the log2 fold change in [1] was -0.011; in test [2], 0.037; in test [3], -0.019; in test [4] it was 0.088; in the test with vemurafenib, 0.097; in test [5], 0.005. Moreover, the log2 fold change in [6] was -0.137; in the test with givinostat, 0.014; with barasertib, 0.01.
With SNX15 (UniProt Q9NRS6), the log2 fold change in [1] is -0.25; in [2] it was -0.009; in test [3], -0.015; in test [4], -0.089; with vemurafenib, -0.122; in test [5] it was -0.021. The log2 fold change in [6] was 0.061; in the test with barasertib it was 0.012.
On to SYNE2 isoform 2 (UniProt Q8WXH0), for which the log2 fold change is -0.084 in test [1]; 0.014 in [2]; 0.064 in test [3]; -0.131 in [4]; -0.04 with vemurafenib; 0 in test [5]. For the same target, the log2 fold change was -0.171 in test [6], 0.43 with givinostat and 0.079 with barasertib.
Consider SURF2 (UniProt Q15527), for which the log2 fold change is 0.022 in test [1]; -0.007 in test [2]; 0.035 in test [3]; -0.027 in [4]; 0.033 with Nexturastat A; -0.037 with vemurafenib. The log2 fold change in test [5] was -0.002; in test [6] it was -0.029; with givinostat, 0.013; with barasertib, 0.035.
Turning to SLC6A6 (UniProt P31641), the log2 fold change in test [1] is 0.017; in test [2], 0.014; in test [3], 0.011; in test [4], 0.028; in the test with Nexturastat A, -0.062; in the test with vemurafenib, 0.066. The log2 fold change in test [5] is -0.01; in test [6], -0.176; in the test with givinostat, 0.014; in the test with barasertib, -0.018.
With SNX6 (UniProt Q9UNH7), the log2 fold change in test [1] was -0.04; in test [2], -0.016; in test [3], 0.019; in test [4] it was 0.021; in the test with Nexturastat A, -0.025; in the test with vemurafenib it was -0.003. The log2 fold change in test [5] was 0.076; in [6] it was 0.006; with givinostat it was 0.077; with barasertib, 0.079.
Regarding SRCAP (UniProt Q6ZRS2), the log2 fold change was -0.177 in test [1]; -0.286 in [2]; 0.058 in test [3]; 0.036 in test [4]; 0.278 with vemurafenib; 0.082 in test [5]. The log2 fold change in test [6] is -0.02; with givinostat it was -0.041; with barasertib, 0.026.
In the case of THYN1 (UniProt Q9P016), the log2 fold change in test [1] was 0.008; in test [2], 0.013; in [3], 0.003; in test [4] it was 0.056; with Nexturastat A it was -0.022; with vemurafenib it was -0.004. Moreover, the log2 fold change in test [5] is -0.004; in test [6], 0.003; with givinostat, -0.135; with barasertib, 0.008.
As to TANGO6 (UniProt Q9C0B7), the log2 fold change in test [1] was 0.069; in [2], -0.006; in [3] it was 0.039; in test [4], 0.031; with Nexturastat A it was -0.051; in test [5] it was 0.068. Moreover, the figures for the log2 fold change (in test [6]; in the test with givinostat; with barasertib) were -0.052, 0.131 and 0.048, respectively.
In the case of SMPD4 isoform 2 (UniProt Q9NXE4), the log2 fold change was 0.162 in test [3]; -0.023 in [4]; -0.301 with vemurafenib; 0.099 in test [5]; -0.035 in test [6]; 0.034 in the test with barasertib.
As to TCOF1 isoform 3 (UniProt Q13428), the log2 fold change in test [1] is -0.051; in [2], 0.262; with Nexturastat A, -0.429; in the test with givinostat, 0.047.
For SPIRE1 (UniProt Q08AE8), the log2 fold change was 0.013 in test [2]; -0.025 in test [4]; 0.31 with Nexturastat A; -0.011 in the test with vemurafenib; -0.062 in test [6]; 0.185 with givinostat. In the test with barasertib, the log2 fold change is -0.014.
In the case of TBP (UniProt P20226), the log2 fold change in [2] was -0.04; in test [3], -0.056; in test [4], -0.071; in the test with Nexturastat A it was 0.163; with vemurafenib it was 0.02; in test [5], -0.026. In addition, the log2 fold change in test [6] is -0.154; with barasertib it was -0.067.
Regarding TATDN2 (UniProt Q93075), the log2 fold change is -0.256 in test [1]; 0.048 in test [3]; -0.07 in test [4]; 0.092 with Nexturastat A; 0.168 with vemurafenib; 0.019 in test [5]. Moreover, the log2 fold change is -0.004 in the test with givinostat and 0.126 with barasertib.
For SREBF1 isoform 4 (UniProt P36956), the log2 fold change was 0.035 in test [4]; 0.063 with Nexturastat A; -0.932 (active) in [6]; 0.051 with givinostat; -0.071 in the test with barasertib.
Take TDP1 (UniProt Q9NUW8): the log2 fold change with givinostat was 0.112.
For SLC44A2 isoform 2 (UniProt Q8IWA5), the log2 fold change in test [1] was 0.084; in test [2], -0.033; in [4] it was -0.024; with Nexturastat A, 0.05; with vemurafenib it was 0.038; in test [6], -0.029. Besides, the log2 fold change with givinostat is -0.027; with barasertib, -0.012.
Take SYNE1 (UniProt Q8NF91): the log2 fold change is -0.126 in test [1]; -0.051 in test [2]; -0.17 in [4]; 0.612 (active) with Nexturastat A; -0.045 with vemurafenib; -0.044 in [6]. The log2 fold change with givinostat is 0.199; with barasertib, 0.047.
With SNRK (UniProt Q9NRH2), the log2 fold change is -0.029 in [1], 0.066 in test [3], 0.225 in [4] and 0.07 in test [5].
